# How the values were obtained:
# Experiment in all cases: DAPPL (digital affinity profiling via proximity ligation, sequencing); 10 mM Tris-HCl pH 7.5, 50 mM NaCl, 1 mM DTT, 4% glycerol, room temperature, 30 min; GST-TFs on glutathione beads, 16-mer random dsDNA library, 0.1% formaldehyde crosslink after washing; high values mean tight binding
# Settings in all cases: protein: recombinant; tags: N-terminal GST; dsDNA, one strand shown
# ELK4 = target: T1, ELK4 (Homo sapiens, UniProt P28324-2 1-405)
# T1 sequence: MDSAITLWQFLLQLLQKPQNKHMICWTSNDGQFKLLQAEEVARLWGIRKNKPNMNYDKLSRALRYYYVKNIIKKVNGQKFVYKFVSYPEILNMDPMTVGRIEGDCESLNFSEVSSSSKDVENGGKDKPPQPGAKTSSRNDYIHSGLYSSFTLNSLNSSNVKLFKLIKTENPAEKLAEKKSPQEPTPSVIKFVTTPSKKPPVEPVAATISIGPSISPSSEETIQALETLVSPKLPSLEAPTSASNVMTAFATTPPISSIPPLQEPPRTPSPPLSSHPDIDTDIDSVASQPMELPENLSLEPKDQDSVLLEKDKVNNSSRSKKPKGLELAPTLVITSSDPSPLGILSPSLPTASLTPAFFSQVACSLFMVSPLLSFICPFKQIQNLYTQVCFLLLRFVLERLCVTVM
# Procedure, shortened: (§1)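 Binding signal is defined as a hexamer's read frequency for one factor over its frequency for the tag-only sample. To obtain reads, GST-fused human transcription factors were expressed in yeast, captured on glutathione beads, barcoded with DNA and pooled with that sample. Pools met 200 nmole of a 16-mer random double-stranded DNA library in Tris/NaCl/DTT/glycerol buffer for 30 min at room temperature before washing, 0.1% formaldehyde crosslinking, proximity ligation (BsaI/T4 ligase, 1 h, 37 °C), PCR and Illumina NextSeq500 sequencing.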
# ELF3 = target: T2, ELF3 (Homo sapiens, UniProt P78545 1-371)
# T2 sequence: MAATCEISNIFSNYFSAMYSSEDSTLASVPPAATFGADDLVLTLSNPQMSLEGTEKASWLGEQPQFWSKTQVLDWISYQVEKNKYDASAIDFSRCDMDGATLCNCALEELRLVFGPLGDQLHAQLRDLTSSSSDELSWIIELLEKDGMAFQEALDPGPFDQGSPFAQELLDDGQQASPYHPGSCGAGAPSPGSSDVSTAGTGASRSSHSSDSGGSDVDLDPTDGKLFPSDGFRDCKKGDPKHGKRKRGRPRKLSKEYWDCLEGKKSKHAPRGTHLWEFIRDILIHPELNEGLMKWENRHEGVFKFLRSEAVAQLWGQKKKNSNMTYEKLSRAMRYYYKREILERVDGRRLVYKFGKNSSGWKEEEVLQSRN
# Procedure, shortened: as §1
# ETV1 = ETV1 (Homo sapiens, UniProt P50549 1-477)
# Sequence of ETV1 (P50549 whole entry): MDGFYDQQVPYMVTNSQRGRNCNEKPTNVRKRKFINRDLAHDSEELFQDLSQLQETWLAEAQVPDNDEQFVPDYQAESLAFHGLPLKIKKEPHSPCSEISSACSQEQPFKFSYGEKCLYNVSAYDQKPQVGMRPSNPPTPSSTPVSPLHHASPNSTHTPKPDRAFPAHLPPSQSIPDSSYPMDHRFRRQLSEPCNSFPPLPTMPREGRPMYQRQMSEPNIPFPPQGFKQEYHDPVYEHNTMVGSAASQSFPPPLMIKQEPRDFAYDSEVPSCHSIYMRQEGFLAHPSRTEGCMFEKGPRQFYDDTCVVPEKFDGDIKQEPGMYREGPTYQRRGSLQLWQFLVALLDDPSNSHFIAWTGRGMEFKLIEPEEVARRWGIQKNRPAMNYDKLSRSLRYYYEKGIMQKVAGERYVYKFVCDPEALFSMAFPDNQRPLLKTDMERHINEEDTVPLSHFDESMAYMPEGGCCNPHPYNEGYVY
# Procedure, shortened: as §1
# ERF = target: T3, ERF (Homo sapiens, UniProt P50548 1-548)
# T3 sequence: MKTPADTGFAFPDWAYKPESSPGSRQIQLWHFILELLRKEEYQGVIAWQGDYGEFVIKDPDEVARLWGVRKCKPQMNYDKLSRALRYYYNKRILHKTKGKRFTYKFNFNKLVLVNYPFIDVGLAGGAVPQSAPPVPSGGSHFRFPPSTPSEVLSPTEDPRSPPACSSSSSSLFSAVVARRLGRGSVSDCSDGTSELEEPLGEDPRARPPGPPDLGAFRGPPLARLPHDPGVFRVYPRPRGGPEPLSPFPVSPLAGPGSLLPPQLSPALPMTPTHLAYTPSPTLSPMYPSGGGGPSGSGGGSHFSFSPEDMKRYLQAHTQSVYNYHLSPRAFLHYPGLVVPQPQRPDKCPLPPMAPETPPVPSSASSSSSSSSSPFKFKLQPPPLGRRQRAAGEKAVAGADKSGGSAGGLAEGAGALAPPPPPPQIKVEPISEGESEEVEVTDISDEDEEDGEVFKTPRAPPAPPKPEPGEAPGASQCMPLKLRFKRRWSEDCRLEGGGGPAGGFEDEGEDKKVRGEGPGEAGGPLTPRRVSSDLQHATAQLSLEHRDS
# Procedure, shortened: as §1
# ETV3L = target: T4, ETV3L (Homo sapiens, UniProt Q6ZN32 1-361)
# T4 sequence: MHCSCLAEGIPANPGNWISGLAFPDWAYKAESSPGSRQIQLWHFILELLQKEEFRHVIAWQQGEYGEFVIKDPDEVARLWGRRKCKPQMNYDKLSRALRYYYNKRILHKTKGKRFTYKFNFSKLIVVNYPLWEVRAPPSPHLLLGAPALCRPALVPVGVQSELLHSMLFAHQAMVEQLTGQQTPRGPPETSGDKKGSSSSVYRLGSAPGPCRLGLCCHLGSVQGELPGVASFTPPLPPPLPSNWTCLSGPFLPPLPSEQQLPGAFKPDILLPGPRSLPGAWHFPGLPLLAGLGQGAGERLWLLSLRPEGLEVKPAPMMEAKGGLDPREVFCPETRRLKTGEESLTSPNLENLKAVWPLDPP
# Procedure, shortened: as §1
# ETS2 = target: T5, ETS2 (Homo sapiens, UniProt P15036 1-469)
# T5 sequence: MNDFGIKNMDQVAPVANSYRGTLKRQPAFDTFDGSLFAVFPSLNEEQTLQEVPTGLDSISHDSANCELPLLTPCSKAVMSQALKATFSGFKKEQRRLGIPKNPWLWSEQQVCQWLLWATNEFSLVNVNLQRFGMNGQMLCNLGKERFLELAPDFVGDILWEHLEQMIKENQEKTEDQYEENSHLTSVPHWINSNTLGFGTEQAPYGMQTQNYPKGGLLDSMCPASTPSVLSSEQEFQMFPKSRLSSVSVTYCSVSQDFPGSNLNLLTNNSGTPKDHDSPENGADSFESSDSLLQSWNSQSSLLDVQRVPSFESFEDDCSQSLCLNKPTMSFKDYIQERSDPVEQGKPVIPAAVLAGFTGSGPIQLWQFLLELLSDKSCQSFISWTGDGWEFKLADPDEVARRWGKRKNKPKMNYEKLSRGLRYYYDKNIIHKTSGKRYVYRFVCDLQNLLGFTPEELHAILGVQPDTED
# Procedure, shortened: as §1
# SPDEF = target: T6, SPDEF (Homo sapiens, UniProt O95238 1-335)
# T6 sequence: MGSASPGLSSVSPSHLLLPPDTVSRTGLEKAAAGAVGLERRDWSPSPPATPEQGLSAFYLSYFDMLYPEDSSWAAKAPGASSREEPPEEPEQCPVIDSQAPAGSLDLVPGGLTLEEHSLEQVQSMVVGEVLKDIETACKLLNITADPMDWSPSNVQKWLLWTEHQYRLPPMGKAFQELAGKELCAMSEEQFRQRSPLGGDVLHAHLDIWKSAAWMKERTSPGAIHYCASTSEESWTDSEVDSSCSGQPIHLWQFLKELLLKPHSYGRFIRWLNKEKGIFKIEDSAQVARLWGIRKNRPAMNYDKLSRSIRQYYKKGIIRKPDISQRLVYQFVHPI
# Procedure, shortened: as §1
# ETV7 = target: T7, ETV7 (Homo sapiens, UniProt Q9Y603 1-341)
# T7 sequence: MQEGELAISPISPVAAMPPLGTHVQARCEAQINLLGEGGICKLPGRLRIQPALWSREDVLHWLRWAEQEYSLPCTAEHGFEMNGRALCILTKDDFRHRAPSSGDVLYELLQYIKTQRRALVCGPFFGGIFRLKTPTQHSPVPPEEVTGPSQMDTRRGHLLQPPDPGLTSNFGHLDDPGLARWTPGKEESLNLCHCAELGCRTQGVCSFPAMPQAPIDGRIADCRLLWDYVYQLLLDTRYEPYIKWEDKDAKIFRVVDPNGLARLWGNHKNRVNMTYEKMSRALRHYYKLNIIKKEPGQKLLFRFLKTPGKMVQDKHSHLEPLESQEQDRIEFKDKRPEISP
# Procedure, shortened: as §1
# ETV3 = target: T8, ETV3 (Homo sapiens, UniProt P41162-2 1-143)
# T8 sequence: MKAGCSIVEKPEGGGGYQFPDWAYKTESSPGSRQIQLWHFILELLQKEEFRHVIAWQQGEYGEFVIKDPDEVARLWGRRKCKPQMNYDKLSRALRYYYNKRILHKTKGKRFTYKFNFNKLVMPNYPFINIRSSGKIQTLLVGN
# Procedure, shortened: as §1
# ETV6 = ETV6 (Homo sapiens, UniProt P41212 1-452)
# Sequence of ETV6 (P41212 whole entry): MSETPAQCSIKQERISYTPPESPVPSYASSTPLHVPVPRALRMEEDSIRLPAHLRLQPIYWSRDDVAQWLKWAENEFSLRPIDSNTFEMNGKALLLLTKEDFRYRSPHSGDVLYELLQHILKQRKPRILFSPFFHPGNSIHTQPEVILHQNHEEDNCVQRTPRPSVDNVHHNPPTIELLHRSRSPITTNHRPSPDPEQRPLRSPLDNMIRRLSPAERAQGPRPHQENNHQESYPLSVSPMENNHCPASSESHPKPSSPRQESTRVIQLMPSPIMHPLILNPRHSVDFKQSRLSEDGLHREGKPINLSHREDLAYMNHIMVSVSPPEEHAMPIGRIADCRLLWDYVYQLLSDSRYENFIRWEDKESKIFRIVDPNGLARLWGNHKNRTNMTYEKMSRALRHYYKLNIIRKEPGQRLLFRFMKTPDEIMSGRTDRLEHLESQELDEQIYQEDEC
# Procedure, shortened: as §1
sequence,measurement,setting,value
CGTTGC,binding signal,ELK4,"1.16 fold enrichment (6-mer frequency, TF over GST control)"
same,binding signal,ELF3,"1.07 fold enrichment (6-mer frequency, TF over GST control)"
same,binding signal,ETV1,"1.18 fold enrichment (6-mer frequency, TF over GST control)"
same,binding signal,ERF,"1.13 fold enrichment (6-mer frequency, TF over GST control)"
same,binding signal,ETV3L,"1.17 fold enrichment (6-mer frequency, TF over GST control)"
same,binding signal,ETS2,"1.2 fold enrichment (6-mer frequency, TF over GST control)"
same,binding signal,SPDEF,"1.18 fold enrichment (6-mer frequency, TF over GST control)"
same,binding signal,ETV7,"1.03 fold enrichment (6-mer frequency, TF over GST control)"
same,binding signal,ETV3,"1.16 fold enrichment (6-mer frequency, TF over GST control)"
same,binding signal,ETV6,"1.04 fold enrichment (6-mer frequency, TF over GST control)"
